The source of these data is PubChem BioAssay (NCI).

The panel holds about 83,000 compounds, 20% with a hit somewhere; the sample as a whole holds those more often.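 For each line, cells grew in 96-well plates with the test compound present at a single concentration for 48 hours.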 Values without a mark were called inactive. Calls of active or inactive are those of the source. The calls were made as follows: active = growth percent below 10; inactive = the rest.

What all share (test): NCI-60 one-dose screen, 48 h (100 = growth as untreated, 0 = no growth, -100 = all killed)
What all share (conditions): 10 µM unless noted

Assay [1] concerns SR leukemia.
Assay [2] relates to OVCAR-8 ovarian.
For assay [3], the system named is OVCAR-5 ovarian.
The subject of assay [4] is OVCAR-4 ovarian.
Assay [5] relates to IGROV1 ovarian.
For assay [6], the system named is OVCAR-3 ovarian.
Assay [7] concerns HS 578T breast.
For assay [8], the system named is NCI/ADR-RES ovarian.
Assay [9] concerns T-47D breast.
Assay [10] deals with BT-549 breast.
The subject of assay [11] is MDA-MB-435 melanoma.
Assay [12] relates to SW-620 colon.
For assay [13], the system named is MCF7 breast.
The subject of assay [14] is HCT-116 colon.
The subject of assay [15] is HCC-2998 colon.
Assay [16] concerns KM12 colon.
Assay [17] has as its system RPMI-8226 leukemia.
The subject of assay [18] is SK-OV-3 ovarian.

As for `Cc1ccc(-c2cc3nc(-c4ccccc4)nc(C(Cl)Cl)n3n2)cc1`, the growth was 71.2% in assay [1]; -25.5% (active) in [2]; -27.2% (active) in [3]; -46% (active) in [4]; 46% in [5]; -94.5% (active) in assay [6]. The growth in assay [7] is -42.1% (active); in [8] it was -30.7% (active); in assay [9] it was -47.1% (active); in assay [10], 60.3%; in assay [11] it was -68.3% (active); in assay [12] it was -48.2% (active). Further, the growth in assay [13] is -10.7% (active); in assay [14], -87.6% (active); in assay [15] it was -90.6% (active); in assay [16], -83.6% (active).

For `CN(C[C@H]1Cc2c(cccc2N2CCN(Cc3ccccn3)CC2)CN1)[C@H]1CCCc2cccnc21`, the growth in [17] was 64.5%; in assay [2], 42.7%; in assay [3], 71%; in assay [4], 72.6%; in [18] it was 51.2%; in [5], 49.2%. Also, the growth in assay [6] was 64.9%; in assay [7] it was 92.2%; in [8] it was 28.1%; in assay [9], 44.6%; in assay [10] it was 81.9%; in [11] it was 69.6%. The growth was 51.3% in assay [12]; 44.1% in assay [13]; 30.8% in assay [14]; 94% in assay [15]; 51.7% in assay [16].

For the compound `Cc1ccc(C(=O)NCCCNc2nccc(-n3ccc4cccnc43)n2)cc1`, the growth in assay [1] is 92.7%; in assay [2], 100%; in assay [3] it was 89.8%; in [4] it was 96.3%; in [18], 106%; in [5] it was 88.6%. For the same compound, the growth was 105% in assay [6]; 101% in [7]; 90.6% in assay [9]; 104% in [11]; 109% in [12]; 103% in assay [13]. Besides, the growth in [14] is 93.7%; in assay [15], 109%; in [16], 103%.

As to `COc1ccc(Nc2[nH]n3c(=O)cc(C)nc3c2C(N)=O)c(OC)c1`, the growth is 102% in assay [17]; 97.4% in assay [2]; 113% in assay [3]; 99.2% in [4]; 88.3% in assay [18]; 107% in [5]. Further, the growth in assay [6] was 106%; in [7], 99.2%; in assay [8], 103%; in assay [9] it was 79.8%; in assay [10], 95.3%; in assay [11], 114%. In addition, the growth is 93.3% in assay [12]; 92.7% in assay [13]; 97.8% in [14]; 108% in assay [15]; 101% in assay [16].

For `Cc1cc(N)n(S(=O)(=O)c2oc(-c3ccccc3)nc2C#N)n1`, the growth in [17] was 75.9%; in assay [2] it was 89.4%; in assay [3], 109%; in [4], 106%; in [18], 91.8%; in [5] it was 97.9%. In addition, the growth was 89.9% in assay [6]; 116% in [7]; 100% in [8]; 71% in assay [9]; 101% in assay [10]; 91.8% in [11]. Further, the growth is 48.9% in assay [12]; 64% in [13]; 75% in assay [14]; 114% in assay [15]; 101% in assay [16].

Consider `O=C(c1ccccc1)c1c(/C=C/c2ccccc2)c2ccccc2[nH]c1=O`, for which the growth is 94.6% in assay [17]; 90.9% in assay [2]; 90.4% in assay [3]; 97.7% in assay [4]; 102% in [18]; 95.4% in assay [5]. The growth was 97.6% in assay [6]; 88.7% in assay [7]; 97.5% in [8]; 93.5% in [9]; 92.4% in assay [10]; 98.2% in [11]. Besides, the growth in assay [12] is 101%; in assay [13], 97.3%; in assay [14] it was 100%; in assay [15], 111%; in assay [16] it was 96%.

On to `COc1ccc(S(=O)(=O)NCCCNc2nccc(-n3ccc4cccnc43)n2)cc1`, for which the growth was 90.7% in assay [1]; 92.7% in assay [2]; 100% in assay [3]; 81.5% in [4]; 119% in assay [18]; 103% in assay [5]. In addition, the growth was 98.8% in assay [6]; 92.3% in assay [7]; 91.1% in [8]; 78.2% in assay [9]; 98.4% in assay [11]; 113% in [12]. Also, the growth in [14] is 105%; in assay [15], 111%; in assay [16], 94.6%.

For the compound `Oc1ccc(Cl)cc1-c1cc(-c2ccc(F)cc2)n[nH]1`, the growth in assay [17] was 28.2%; in [2], 73.4%; in assay [3] it was 83.6%; in [4], 25.3%; in assay [18], 74.8%; in [5] it was 40%. Moreover, the growth was 49.8% in assay [6]; 65.4% in assay [7]; 66.4% in assay [8]; 24.3% in assay [9]; 84.7% in [10]; 83% in [11]. Moreover, the growth is 75.5% in [12]; 15.8% in [13]; 51.5% in assay [14]; 37.8% in assay [15]; 37% in assay [16].

Turning to `C=C(C)[C@@H]1C[C@@H]2Cc3cc(F)ccc3N1O2`, the growth in [17] is 65.2%; in assay [2], 97.1%; in assay [3], 93.8%; in assay [4], 101%; in assay [18], 104%; in [5], 108%. In addition, the growth in assay [6] is 112%; in assay [7] it was 99%; in [8], 99.6%; in [9], 107%; in [10], 106%; in [11], 104%. The growth in [12] is 98.6%; in assay [13], 95.6%; in assay [14], 98.2%; in [15] it was 93.9%; in assay [16], 103%.

On to `CCOC(=O)c1cn2c3c(cccc3c1=O)C(=O)/C(=C/c1cccc(Cl)c1Cl)C2`, for which the growth is 92.4% in [17]; 95.7% in assay [2]; 102% in assay [3]; 100% in assay [4]; 86.1% in assay [18]; 99.7% in [5]. The growth is 113% in assay [6]; 100% in assay [7]; 101% in assay [8]; 75.5% in assay [9]; 91.6% in [10]; 106% in assay [11]. The growth in assay [12] was 102%; in [13], 96.2%; in [14], 105%; in assay [15], 100%; in assay [16], 108%.

Consider `Cc1ccc(C(=O)C2=Cc3cc4ccccc4n3Cc3cnnn32)cc1`, for which the growth in assay [17] was 99.9%; in assay [2] it was 106%; in assay [3], 96.2%; in assay [4], 104%; in [18] it was 99.6%; in assay [5] it was 104%. The growth in assay [6] is 109%; in assay [7], 94%; in assay [8] it was 108%; in assay [9], 77.8%; in assay [10] it was 89.4%; in [11] it was 71.7%. In addition, the growth was 105% in assay [12]; 90.9% in [13]; 94.1% in assay [14]; 98.7% in [15]; 83.4% in assay [16].

Take `Cc1ccc(-c2nc(C#N)c(S(=O)(=O)n3nc(-c4ccccc4)cc3N)o2)cc1`: the growth in assay [17] is 83.4%; in assay [2], 90.4%; in assay [3], 106%; in [4] it was 114%; in assay [18] it was 94.8%; in [5], 101%. Further, the growth in [6] is 17.7%; in assay [7], 95.6%; in assay [8], 94.9%; in assay [9], 18.2%; in assay [10] it was 96.8%; in assay [11] it was 100%. Further, the growth in [12] was 31.8%; in assay [13] it was 79.5%; in assay [14], 63%; in [15], 112%; in assay [16], 107%.

On to `O=C(c1c[nH]c(=O)c(-c2ccccc2)c1)c1ccccc1O`, for which the growth was 95.2% in [17]; 85.6% in assay [2]; 88.5% in assay [3]; 95.8% in [4]; 83.6% in assay [18]; 82.7% in [5]. Moreover, the growth in [6] was 98.4%; in assay [7], 80%; in [8], 82.4%; in assay [9], 78.4%; in assay [10] it was 93.2%; in assay [11], 96.7%. For the same compound, the growth in assay [12] is 92.6%; in assay [13], 92.6%; in assay [14], 90.5%; in assay [15], 94.2%; in assay [16], 89.6%.

Regarding `COc1ccc(-c2c(N)n[nH]c2-c2cc3c(c(OC)c2OC)OCO3)cc1`, the growth was 57.5% in [17]; 104% in assay [2]; 85.5% in assay [3]; 99.1% in [4]; 106% in assay [18]; 96.4% in assay [5]. Further, the growth was 108% in assay [6]; 83.3% in assay [7]; 96.8% in assay [8]; 106% in assay [9]; 101% in [10]; 106% in assay [11]. The growth in assay [12] is 101%; in [13], 101%; in assay [14], 94.1%; in [15], 106%; in assay [16], 99.9%.

As to `COc1cc(-c2nn(-c3cccc(NC(=O)Nc4ccc(Cl)c(C(F)(F)F)c4)c3)cc2-c2ccncc2)ccc1Cl`, the growth in assay [17] is -8.66% (active); in assay [2], -19.9% (active); in assay [3], 35.8%; in assay [4], 20.8%; in assay [18], 0.426% (active); in assay [5], 25.6%. For the same compound, the growth in assay [6] is -12.4% (active); in assay [7], 2.21% (active); in assay [8], -0.864% (active); in [9] it was 0.618% (active); in assay [10] it was 7.16% (active); in assay [11], -52.3% (active). Besides, the growth in assay [12] was 15.4%; in assay [13], 0.143% (active); in assay [14], 5.3% (active); in [15], 8.88% (active); in assay [16], 2.88% (active).

In the case of `COc1ccc(-c2cnoc2-c2ccc(OC)cc2O)cc1`, the growth is 49.6% in assay [17]; 51.4% in assay [2]; 64.1% in assay [3]; 75.1% in assay [4]; 30% in [18]; 51.6% in assay [5]. In addition, the growth in assay [6] was -11.3% (active); in assay [7], -7.48% (active); in assay [8], -21% (active); in assay [9] it was 40.3%; in assay [10] it was 56.5%; in [11] it was -29.4% (active). The growth in assay [12] is 11%; in assay [13], 19.6%; in assay [14] it was 16.5%; in assay [15] it was 32%; in [16], 19.2%.

Regarding `COc1ccc(Nc2nn3c(-c4ccccc4)cc(-c4ccccc4)nc3c2C(N)=O)c(OC)c1`, the growth was 71.8% in assay [17]; 27.8% in assay [2]; 63.6% in [3]; -8.96% (active) in assay [4]; 63.7% in assay [18]; 91.6% in assay [5]. The growth is 46.2% in assay [6]; 56.8% in assay [7]; 30.4% in [8]; 34.9% in assay [9]; 46.5% in assay [10]; 57.5% in assay [11]. For the same compound, the growth in [12] is 57.2%; in assay [13] it was 46.7%; in assay [14], 21.5%; in assay [15], 86.9%; in assay [16], 51.1%.

Take `CN(C[C@H]1Cc2c(cccc2N2CCN(c3ncccn3)CC2)CN1)[C@H]1CCCc2cccnc21`: the growth was 27.1% in [17]; 30% in [2]; 52.8% in [3]; 52.9% in assay [4]; 39.5% in assay [18]; 37.1% in assay [5]. The growth was 34% in assay [6]; 73.1% in assay [7]; 9.46% (active) in [8]; 26.1% in [9]; 56.9% in assay [10]; 40.7% in [11]. The growth in [12] is 31.3%; in assay [13], 15.6%; in assay [14], 19.6%; in assay [15] it was 53.9%; in assay [16], 43.5%.
